system: HCI01 (cells of a triple-negative basal-like breast cancer xenograft); experiment: cell viability of combination (% of vehicle); higher = less cytotoxic; details: 1 µM; 72 h; partner dose: 10 nM
Method: (§1)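 PDX cells were treated for 72 h with each drug at 1 µM plus afatinib (10 nM; 1 µM for WHIM30). Luciferase viability is expressed as percent of vehicle.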

**Q.** `Cc1cc(Nc2ncc(Cl)c(Nc3ccccc3S(=O)(=O)C(C)C)n2)c(OC(C)C)cc1C1CCNCC1` + CN(C)C/C=C/C(=O)Nc1cc2c(Nc3ccc(F)c(Cl)c3)ncnc2cc1O[C@H]1CCOC1 [Afatinib] was tested. Which “cell viability of combination” value did it give?
**A.** The value was 44.4.

**Q.** Which “cell viability of combination” value does the source give for `Oc1c(Cl)cc(Cl)c2cccnc12` [Chloroxine] + CN(C)C/C=C/C(=O)Nc1cc2c(Nc3ccc(F)c(Cl)c3)ncnc2cc1O[C@H]1CCOC1 [Afatinib] here?
**A.** Its value is 56.1.

**Q.** Which “cell viability of combination” value does the source give for `COc1cc2nccc(Oc3ccc(NC(=O)NC4CC4)c(Cl)c3)c2cc1C(N)=O` [Lenvatinib (E7080)] + CN(C)C/C=C/C(=O)Nc1cc2c(Nc3ccc(F)c(Cl)c3)ncnc2cc1O[C@H]1CCOC1 [Afatinib] here?
**A.** Its value is 40.

**Q.** For `C=C1C(=CC=C2CCCC3(C)C2CCC3C(C)CCCC(C)C)CC(O)CC1O` (stereo not drawn) [Alfacalcidol] + CN(C)C/C=C/C(=O)Nc1cc2c(Nc3ccc(F)c(Cl)c3)ncnc2cc1O[C@H]1CCOC1 [Afatinib], which “cell viability of combination” value is on record?
**A.** Its value is 42.1.

**Q.** `Nc1c(CC(=O)[O-])cccc1C(=O)c1ccccc1.O.[Na+]` [Amfenac Sodium Monohydrate] + CN(C)C/C=C/C(=O)Nc1cc2c(Nc3ccc(F)c(Cl)c3)ncnc2cc1O[C@H]1CCOC1 [Afatinib] was tested. Which “cell viability of combination” value did it give?
**A.** The value was 54.7.

**Q.** `Cc1nc(NC(=O)N2CCCC2C(N)=O)sc1-c1ccnc(C(C)(C)C(F)(F)F)c1` (stereo not drawn) + CN(C)C/C=C/C(=O)Nc1cc2c(Nc3ccc(F)c(Cl)c3)ncnc2cc1O[C@H]1CCOC1 [Afatinib] was tested. Which “cell viability of combination” value did it give?
**A.** Its value is 46.9.

**Q.** With `C[C@H]1O[C@@H](O[C@H]2[C@@H](O)C[C@H](O[C@H]3[C@@H](O)C[C@H](O[C@H]4CC[C@@]5(C)[C@H](CC[C@@H]6[C@@H]5C[C@@H](O)[C@]5(C)[C@@H](C7=CC(=O)OC7)CC[C@]65O)C4)O[C@@H]3C)O[C@@H]2C)C[C@H](O)[C@@H]1O` [Digoxin] + CN(C)C/C=C/C(=O)Nc1cc2c(Nc3ccc(F)c(Cl)c3)ncnc2cc1O[C@H]1CCOC1 [Afatinib] as the molecule, how does the “cell viability of combination” value read?
**A.** Its value is 27.8.

system: UCD52 (cells of a triple-negative basal-like breast cancer xenograft); experiment: as above; details: 1 µM; 72 h; partner dose: 10 nM
Method: as §1

**Q.** For `C=C1C(=CC=C2CCCC3(C)C2CCC3C(C)CCCC(C)(C)O)CC(O)CC1O` (stereo not drawn) [Calcitriol] + CN(C)C/C=C/C(=O)Nc1cc2c(Nc3ccc(F)c(Cl)c3)ncnc2cc1O[C@H]1CCOC1 [Afatinib], which “cell viability of combination” value is on record?
**A.** The value was 43.3.

**Q.** How did the “cell viability of combination” value turn out when `CC(C)C[C@H](NC(=O)[C@H](Cc1ccccc1)NC(=O)c1cnccn1)B(O)O` [Bortezomib] + CN(C)C/C=C/C(=O)Nc1cc2c(Nc3ccc(F)c(Cl)c3)ncnc2cc1O[C@H]1CCOC1 [Afatinib] was run?
**A.** Its value is 15.1.

**Q.** For `CC(=O)c1cc2c(o1)C(=O)c1ccccc1C2=O` [Napabucasin] + CN(C)C/C=C/C(=O)Nc1cc2c(Nc3ccc(F)c(Cl)c3)ncnc2cc1O[C@H]1CCOC1 [Afatinib], which “cell viability of combination” value is on record?
**A.** The value was 17.4.

**Q.** Which “cell viability of combination” value does the source give for `CC[C@@]1(O)C(=O)OCc2c1cc1n(c2=O)Cc2cc3c(CN(C)C)c(O)ccc3nc2-1.Cl` [Topotecan HCl] + CN(C)C/C=C/C(=O)Nc1cc2c(Nc3ccc(F)c(Cl)c3)ncnc2cc1O[C@H]1CCOC1 [Afatinib] here?
**A.** Its value is 66.5.

**Q.** For `Cc1cc(-n2c(=O)[nH]c(=O)n(C)c2=O)ccc1Oc1ccc(SC(F)(F)F)cc1` [Toltrazuril] + CN(C)C/C=C/C(=O)Nc1cc2c(Nc3ccc(F)c(Cl)c3)ncnc2cc1O[C@H]1CCOC1 [Afatinib], which “cell viability of combination” value is on record?
**A.** Its value is 76.1.

**Q.** For `Cl.OC(c1cc(C(F)(F)F)nc2c(C(F)(F)F)cccc12)C1CCCCN1` (stereo not drawn) [Mefloquine hydrochloride] + CN(C)C/C=C/C(=O)Nc1cc2c(Nc3ccc(F)c(Cl)c3)ncnc2cc1O[C@H]1CCOC1 [Afatinib], which “cell viability of combination” value is on record?
**A.** The value was 50.3.

**Q.** How did the “cell viability of combination” value turn out when `O=C(C=Cn1cnc(-c2cc(C(F)(F)F)cc(C(F)(F)F)c2)n1)NNc1cnccn1` + CN(C)C/C=C/C(=O)Nc1cc2c(Nc3ccc(F)c(Cl)c3)ncnc2cc1O[C@H]1CCOC1 [Afatinib] was run?
**A.** The value was 52.2.

**Q.** `CSc1ccc2c(c1)N(CCC1CCCCN1C)c1ccccc1S2.Cl` (stereo not drawn) [Thioridazine HCl] + CN(C)C/C=C/C(=O)Nc1cc2c(Nc3ccc(F)c(Cl)c3)ncnc2cc1O[C@H]1CCOC1 [Afatinib] was tested. Which “cell viability of combination” value did it give?
**A.** Its value is 58.1.

**Q.** For `CCCCCCCCCCCCCCCCOP(=O)([O-])OCC[N+](C)(C)C` [Miltefosine] + CN(C)C/C=C/C(=O)Nc1cc2c(Nc3ccc(F)c(Cl)c3)ncnc2cc1O[C@H]1CCOC1 [Afatinib], which “cell viability of combination” value is on record?
**A.** Its value is 69.5.

**Q.** `CNC(=O)c1cc(Oc2ccc(NC(=O)Nc3ccc(Cl)c(C(F)(F)F)c3)c(F)c2)ccn1.Cl` [Regorafenib hydrochloride] + CN(C)C/C=C/C(=O)Nc1cc2c(Nc3ccc(F)c(Cl)c3)ncnc2cc1O[C@H]1CCOC1 [Afatinib] was tested. Which “cell viability of combination” value did it give?
**A.** The value was 53.3.

**Q.** With `C=CC(=O)N1CCC(Oc2cc3c(Nc4ccc(Cl)c(Cl)c4F)ncnc3cc2OC)CC1` [Poziotinib] + CN(C)C/C=C/C(=O)Nc1cc2c(Nc3ccc(F)c(Cl)c3)ncnc2cc1O[C@H]1CCOC1 [Afatinib] as the molecule, how does the “cell viability of combination” value read?
**A.** Its value is 27.6.

**Q.** How did the “cell viability of combination” value turn out when `O=C(O)c1cc(O)c(O)c(O)c1` [Gallic acid] + CN(C)C/C=C/C(=O)Nc1cc2c(Nc3ccc(F)c(Cl)c3)ncnc2cc1O[C@H]1CCOC1 [Afatinib] was run?
**A.** Its value is 73.6.

**Q.** For `Clc1ccc(C(Cn2ccnc2)OCc2ccsc2Cl)c(Cl)c1` (stereo not drawn) [Tioconazole] + CN(C)C/C=C/C(=O)Nc1cc2c(Nc3ccc(F)c(Cl)c3)ncnc2cc1O[C@H]1CCOC1 [Afatinib], which “cell viability of combination” value is on record?
**A.** The value was 81.8.

**Q.** `Cn1cnc2c(F)c(Nc3ccc(Br)cc3F)c(C(=O)NOCCO)cc21` + CN(C)C/C=C/C(=O)Nc1cc2c(Nc3ccc(F)c(Cl)c3)ncnc2cc1O[C@H]1CCOC1 [Afatinib] was tested. Which “cell viability of combination” value did it give?
**A.** The value was 54.

**Q.** Which “cell viability of combination” value does the source give for `[O-]n1ccccc1=S.[O-]n1ccccc1=S.[Zn+2]` [Zinc Pyrithione] + CN(C)C/C=C/C(=O)Nc1cc2c(Nc3ccc(F)c(Cl)c3)ncnc2cc1O[C@H]1CCOC1 [Afatinib] here?
**A.** The value was 56.

**Q.** Which “cell viability of combination” value does the source give for `COc1cc(Nc2ncc(F)c(Nc3ccc4c(n3)N(COP(=O)(O)O)C(=O)C(C)(C)O4)n2)cc(OC)c1OC` [Fostamatinib (R788)] + CN(C)C/C=C/C(=O)Nc1cc2c(Nc3ccc(F)c(Cl)c3)ncnc2cc1O[C@H]1CCOC1 [Afatinib] here?
**A.** The value was 74.9.

**Q.** Which “cell viability of combination” value does the source give for `CS(=O)(=O)CCNCc1ccc(-c2ccc3ncnc(Nc4ccc(OCc5cccc(F)c5)c(Cl)c4)c3c2)o1.Cc1ccc(S(=O)(=O)O)cc1.Cc1ccc(S(=O)(=O)O)cc1` [Lapatinib Ditosylate] + CN(C)C/C=C/C(=O)Nc1cc2c(Nc3ccc(F)c(Cl)c3)ncnc2cc1O[C@H]1CCOC1 [Afatinib] here?
**A.** Its value is 41.5.

**Q.** With `CCOC(=O)C1=C(COCCN)NC(C)=C(C(=O)OC)C1c1ccccc1Cl` (stereo not drawn) [Amlodipine] + CN(C)C/C=C/C(=O)Nc1cc2c(Nc3ccc(F)c(Cl)c3)ncnc2cc1O[C@H]1CCOC1 [Afatinib] as the molecule, how does the “cell viability of combination” value read?
**A.** The value was 79.6.

**Q.** `Cc1ccc(NC(=O)c2ccc(CN3CCN(C)CC3)cc2)cc1Nc1nc(-c2cccnc2)cs1` [Masitinib (AB1010)] + CN(C)C/C=C/C(=O)Nc1cc2c(Nc3ccc(F)c(Cl)c3)ncnc2cc1O[C@H]1CCOC1 [Afatinib] was tested. Which “cell viability of combination” value did it give?
**A.** Its value is 64.5.

**Q.** Which “cell viability of combination” value does the source give for `O=C(c1ccc(F)c(F)c1Nc1ccc(I)cc1F)N1CC(O)(C2CCCCN2)C1` (stereo not drawn) [Cobimetinib] + CN(C)C/C=C/C(=O)Nc1cc2c(Nc3ccc(F)c(Cl)c3)ncnc2cc1O[C@H]1CCOC1 [Afatinib] here?
**A.** The value was 36.5.

**Q.** Which “cell viability of combination” value does the source give for `COc1cccc2c1C(=O)c1c(O)c3c(c(O)c1C2=O)CC(O)(C(=O)CO)CC3OC1CC(N)C(O)C(C)O1` (stereo not drawn) [Doxorubicin] + CN(C)C/C=C/C(=O)Nc1cc2c(Nc3ccc(F)c(Cl)c3)ncnc2cc1O[C@H]1CCOC1 [Afatinib] here?
**A.** Its value is 28.5.

**Q.** How did the “cell viability of combination” value turn out when `C1=C\COCc2cc(ccc2OCCN2CCCC2)Nc2nccc(n2)-c2cccc(c2)COC/1` [Pacritinib] + CN(C)C/C=C/C(=O)Nc1cc2c(Nc3ccc(F)c(Cl)c3)ncnc2cc1O[C@H]1CCOC1 [Afatinib] was run?
**A.** The value was 47.9.

**Q.** `Nc1ccc2cc3ccc([NH3+])cc3nc2c1.Nc1ccc2cc3ccc([NH3+])cc3nc2c1.O=S(=O)([O-])[O-]` [Proflavine Hemisulfate] + CN(C)C/C=C/C(=O)Nc1cc2c(Nc3ccc(F)c(Cl)c3)ncnc2cc1O[C@H]1CCOC1 [Afatinib] was tested. Which “cell viability of combination” value did it give?
**A.** Its value is 116.

**Q.** For `CCC(=C(c1ccccc1)c1ccc(OCCN(C)C)cc1)c1ccccc1.O=C(O)CC(O)(CC(=O)O)C(=O)O` [Tamoxifen Citrate] + CN(C)C/C=C/C(=O)Nc1cc2c(Nc3ccc(F)c(Cl)c3)ncnc2cc1O[C@H]1CCOC1 [Afatinib], which “cell viability of combination” value is on record?
**A.** Its value is 69.5.

**Q.** For `COc1cc2nccc(Oc3ccc(NC(=O)Nc4cc(C)on4)c(Cl)c3)c2cc1OC` [Tivozanib (AV-951)] + CN(C)C/C=C/C(=O)Nc1cc2c(Nc3ccc(F)c(Cl)c3)ncnc2cc1O[C@H]1CCOC1 [Afatinib], which “cell viability of combination” value is on record?
**A.** Its value is 40.2.

**Q.** Which “cell viability of combination” value does the source give for `CC(C)c1nc(CN(C)C(=O)NC(C(=O)NC(Cc2ccccc2)CC(O)C(Cc2ccccc2)NC(=O)OCc2cncs2)C(C)C)cs1` (stereo not drawn) [Ritonavir] + CN(C)C/C=C/C(=O)Nc1cc2c(Nc3ccc(F)c(Cl)c3)ncnc2cc1O[C@H]1CCOC1 [Afatinib] here?
**A.** Its value is 62.5.
